# Source: PubChem BioAssay (NCATS)
# Results filed as inconclusive are left out. Where a call stands in place of a potency, no number is given. Active and inactive are the calls of the source. The call rests on the fitted dose curve; in most records, active means well fitted curve in the direction sought with a large enough effect; inconclusive means small, poorly fitted or top-dose-only effect, or another doubt; inactive means no such curve, though single readings can be large; an effect the other way counts as inactive or inconclusive.
# Tests used:
# [1] = biological target: Tyrosine-protein kinase Yes (Homo sapiens) (UniProt P07947); assay: qHTS for small molecule inhibitors of Yes1 kinase: Primary Screen (AID 686947); conditions: Yes1 kinase biochemical qHTS inhibition; series mostly up to 76.9 µM; further: nearly all actives have a fitted effect of over 60% in size; further: potency means the concentration at half of the fitted maximal effect
# Sequence of Tyrosine-protein kinase Yes (Homo sapiens) (P07947 whole entry, looked up): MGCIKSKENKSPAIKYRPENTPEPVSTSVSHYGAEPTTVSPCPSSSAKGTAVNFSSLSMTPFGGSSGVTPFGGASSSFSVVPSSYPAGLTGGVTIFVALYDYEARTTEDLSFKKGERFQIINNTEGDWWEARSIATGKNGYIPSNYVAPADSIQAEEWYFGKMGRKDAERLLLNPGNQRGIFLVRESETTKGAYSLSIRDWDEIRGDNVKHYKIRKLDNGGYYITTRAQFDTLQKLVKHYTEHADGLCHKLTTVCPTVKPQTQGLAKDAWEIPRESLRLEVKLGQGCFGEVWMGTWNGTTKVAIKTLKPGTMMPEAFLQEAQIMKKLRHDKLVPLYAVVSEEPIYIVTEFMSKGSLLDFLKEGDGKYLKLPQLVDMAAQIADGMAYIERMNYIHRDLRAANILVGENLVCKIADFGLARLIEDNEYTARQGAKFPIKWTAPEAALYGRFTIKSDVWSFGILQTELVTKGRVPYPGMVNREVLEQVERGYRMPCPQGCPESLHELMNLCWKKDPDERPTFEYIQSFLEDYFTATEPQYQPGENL
# In short: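 ADP-Glo luminescence readout; final 4 nM Yes1, 0.1 mM ATP, 0.3 mg/mL poly(E4Y), Tris pH 7.5, MgCl2, DTT, Brij-35. 20 min compound preincubation, 60 min reaction at RT. Normalized to DMSO wells with and without enzyme.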
# [2] = qHTS for small molecule inhibitors of Yes1 kinase: Counter Assay (AID 686950); conditions: series mostly up to 76.9 µM;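 further: no kinase present so only ADP-Glo detection of a fixed ADP amount is tested; luminescence from ADP-Glo reporting ADP in a fixed ATP and ADP mixture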
# In short: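 Enzyme-free ADP-Glo interference check: compounds were preincubated 20 min in buffer, then an ATP/ADP mix (0.08 mM ATP, 0.02 mM ADP final) was added for 60 min at room temperature before two-step ADP-Glo luminescence detection.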
SMILES,Potency [1],outcome [2]
NC(=O)Cc1ccccc1Oc1nccc(-c2c(-c3ccc(F)cc3)ncn2C2CCNCC2)n1,36.8 µM (active),inactive
COc1cc(Nc2ncc(-c3ccccc3)o2)cc(OC)c1,1.46 µM (active),inactive
Fc1ccc(-c2cc(-c3cn[nH]c3-c3ccccn3)ccn2)cc1,29.2 µM (active),inactive
NC(=O)c1cc(-c2ccncc2)cc(-c2ccccc2)c1N,0.519 µM (active),inactive
CCn1c(-c2nonc2N)nc2c(C#CC(C)(C)O)ncc(OC3CCNCC3)c21,26 µM (active),inactive
O=C(Nc1n[nH]c2cc(-c3cc(F)ccc3F)ccc12)C1CC1,26 µM (active),inactive
NC(=O)c1cccc(Nc2nccc(Nc3cccc(F)c3)n2)c1,1.16 µM (active),inactive
Nc1nc(-c2ccccn2)c(-c2ccc3ncccc3n2)s1,inactive,inactive
CS(=O)(=O)CCNCc1nc(-c2ccc3ncnc(Nc4ccc(F)c(Cl)c4)c3c2)cs1,4.63 µM (active),inactive
CN(C)c1cc2c(Nc3ccc4nc(Cc5ccccc5)[nH]c4c3)ncnc2cn1,0.412 µM (active),inactive
COc1cc(Nc2nccc(Nc3ccc4c(C)[nH]nc4c3)n2)cc(OC)c1OC,0.0923 µM (active),inactive
Fc1ccc(Nc2nccc(-c3c(-c4ccc(C(F)(F)F)cc4)nn4ncccc34)n2)cc1F,inactive,inactive
Cc1nnc(-c2ccc(C)c(-c3ccc(C(=O)NCc4ccc(Cl)cc4)cc3)c2)o1,inactive,inactive
NS(=O)(=O)c1ccc(N=Nc2c(O)[nH]c3ccc(Cl)cc23)cc1,36.8 µM (active),inactive
